Assay results reported in ChEMBL document CHEMBL3988442, “University of Dundee, Small-Polar-MMV Screening Library” (2021).

What follows are compounds tested against T1, Arginase-2, mitochondrial (Homo sapiens) (UniProt P78540) (assay: in vitro enzyme assay to detect the production of urea directly proportional to the activity of Arginase II). Settings: 30 µM.
T1 sequence (whole entry): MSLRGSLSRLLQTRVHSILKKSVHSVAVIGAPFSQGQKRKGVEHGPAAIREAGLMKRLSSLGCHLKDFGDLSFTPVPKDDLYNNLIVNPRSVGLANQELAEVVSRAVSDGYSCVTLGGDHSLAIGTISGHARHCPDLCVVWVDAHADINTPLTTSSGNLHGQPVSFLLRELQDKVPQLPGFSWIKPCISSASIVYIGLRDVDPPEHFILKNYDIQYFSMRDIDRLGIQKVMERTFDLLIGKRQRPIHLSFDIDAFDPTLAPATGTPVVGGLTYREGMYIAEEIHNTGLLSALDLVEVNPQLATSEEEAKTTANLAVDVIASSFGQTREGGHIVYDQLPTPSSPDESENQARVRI
Format: functional
Set-up: scale not given: in the data most compounds retested in dose-response had high values

Q: Which Percent Effect does the source give for `Nc1ccc(C(=O)N2CCCC(c3nccn3Cc3cscn3)C2)cn1` (stereo not given) here?
A: 5.95%

Q: With `CCCNC(=O)c1cc(Br)c2c(c1)OCCO2` as the compound, how does the Percent Effect read?
A: 5.95%

Q: How did the Percent Effect turn out when `COCCCC1CCCN(C(=O)CCc2csc(N)n2)C1` (stereo not given) was run?
A: 3.78%

Q: Which Percent Effect does the source give for `COc1cc(C(=O)N(CCC#N)Cc2ccccn2)ccc1C` here?
A: 2.7%

Q: Which Percent Effect does the source give for `O=C([C@@H]1CCO[C@@H]2CCN(CCc3ccccc3)C[C@@H]21)N1CCCC1` here?
A: 11.3%

Q: For `COC(=O)c1ccc(C2SC(C)=Nc3c2c(=O)[nH]n3C2CCCC2)cc1` (stereo not given), which Percent Effect is on record?
A: 11.3%

Q: With `CCOC(=O)Cn1cccc(S(=O)(=O)N2CCCC2)c1=O` as the compound, how does the Percent Effect read?
A: -11.3%

Q: Which Percent Effect does the source give for `CC(C)CS(=O)(=O)CC(=O)N1CCCC1c1noc(C2CC2)n1` (stereo not given) here?
A: 5.95%

Q: `CCC(C(=O)NCc1cccnc1)N(c1cccc(C)c1)S(C)(=O)=O` (stereo not given) was tested. Which Percent Effect did it give?
A: -0.54%

Q: How did the Percent Effect turn out when `Cc1noc(C)c1CN1CCC[C@]2(C[C@@H](Oc3ccccn3)CO2)C1` was run?
A: -26.5%

Q: With `Cc1cccc(OCC(O)CN2CCN(c3nccs3)CC2)c1` (stereo not given) as the compound, how does the Percent Effect read?
A: 3.78%

Q: Which Percent Effect does the source give for `CNC(=O)[C@@H]1CCO[C@@H]2CCN(CCc3ccccc3)C[C@H]21` here?
A: 8.11%

Q: Which Percent Effect does the source give for `O=C(NCc1ccccn1)[C@]12COC[C@H]1CN(Cc1cccnc1)C2` here?
A: -5.95%

Q: For `CC(C)(C)OC(=O)Cn1cccc(S(=O)(=O)N2CCCC2)c1=O`, which Percent Effect is on record?
A: 7.03%

Q: For `COc1cc(C2SC(C)=Nc3c2c(=O)[nH]n3C2CCCC2)ccc1O` (stereo not given), which Percent Effect is on record?
A: 3.78%

Q: How did the Percent Effect turn out when `COc1cccc(C(=O)N2C[C@@H](C(=O)O)[C@H](c3ccccc3C)C2)c1` was run?
A: 5.95%

Q: How did the Percent Effect turn out when `CN(C)c1ncccc1CN1CCOC(C(=O)Nc2ccccc2)C1` (stereo not given) was run?
A: 1.62%

Q: For `COCCN1CCC(c2cncc(-c3cccc(Cl)c3)n2)CC1`, which Percent Effect is on record?
A: 5.95%

Q: Which Percent Effect does the source give for `Cc1cnc(C(=O)N2CCCC(c3nccn3Cc3cscn3)C2)cn1` (stereo not given) here?
A: -5.95%

Q: For `CNC(=O)[C@@H]1C[C@H]2CN(C(=O)c3ccco3)C[C@H]2N1C(C)C`, which Percent Effect is on record?
A: 9.19%

Q: How did the Percent Effect turn out when `CCOCCNC(=O)c1cc(Br)c2c(c1)OCCO2` was run?
A: 9.19%

Q: With `Cc1nnsc1C(=O)N1CCCC(c2nccn2Cc2cscn2)C1` (stereo not given) as the compound, how does the Percent Effect read?
A: -2.7%

Q: For `Cc1cccc(-c2nc(CN3CC(n4nc(C)cc4C)C3)no2)c1`, which Percent Effect is on record?
A: 5.95%

Q: Which Percent Effect does the source give for `FC(F)(F)C1CCc2nnc(CNCc3cccs3)n2C1` (stereo not given) here?
A: 2.7%

Q: How did the Percent Effect turn out when `CN(Cc1ccco1)[C@@H]1CN(Cc2nccn2C)[C@@H]2CCCO[C@H]12` was run?
A: 11.3%

Q: For `OC(CN(Cc1ccccc1)Cc1ccon1)c1cccs1` (stereo not given), which Percent Effect is on record?
A: 8.11%

Q: How did the Percent Effect turn out when `CN(C)c1ncccc1CNC(=O)N(Cc1ccccc1F)C1CC1` was run?
A: 8.11%

Q: How did the Percent Effect turn out when `CN(C)c1ccc(NC(=O)C2CN(Cc3ccccc3)CCO2)cn1` (stereo not given) was run?
A: 10.3%

Q: How did the Percent Effect turn out when `Cc1ccc([C@@H]2CN(S(=O)(=O)N3CCC(C)CC3)C[C@H]2N(C)C)cc1` was run?
A: 7.03%

Q: With `Cc1nn(CCO)c(C)c1CNC1CCCCc2ccccc21` (stereo not given) as the compound, how does the Percent Effect read?
A: 3.78%

Q: `COc1ccc(C(=O)N2C[C@@H](C(=O)O)[C@H](c3cccc(F)c3)C2)c(O)c1` was tested. Which Percent Effect did it give?
A: 7.03%

Q: With `COC(=O)CCNC(=O)c1cc(Br)c2c(c1)OCCO2` as the compound, how does the Percent Effect read?
A: 5.95%

Q: With `CCC(C(=O)NCc1ccccn1)N(c1cccc(C)c1)S(C)(=O)=O` (stereo not given) as the compound, how does the Percent Effect read?
A: 9.19%

Q: How did the Percent Effect turn out when `c1ccc(OC2COC3(CCN(CC4CC4)CC3)C2)nc1` (stereo not given) was run?
A: -16.8%

Q: Which Percent Effect does the source give for `Cc1nn(CCO)c(C)c1CNC1CCc2c(F)cccc21` (stereo not given) here?
A: 5.95%

Q: Which Percent Effect does the source give for `OC(COc1ccccc1)CN1CCN(c2nccs2)CC1` (stereo not given) here?
A: 4.87%

Q: For `CC(=O)N[C@@H](C)C(=O)NCc1cccnc1Oc1ccccc1F`, which Percent Effect is on record?
A: 2.7%

Q: `CS(=O)(=O)NCCC(=O)N1CCCC1c1noc(C2CC2)n1` (stereo not given) was tested. Which Percent Effect did it give?
A: 11.3%

Q: How did the Percent Effect turn out when `CCn1c(NCc2cccnc2)nc2c(C)nn(C)c2c1=O` was run?
A: 3.78%

Q: `CC(C)CNC(=O)c1cc(Br)c2c(c1)OCCO2` was tested. Which Percent Effect did it give?
A: 3.78%
